Wnt act: Wnt/beta-catenin pathway activation. 1.2% of 300,000 active. activation, % at 9.35 µM. Wnt/beta-catenin reporter cell assay, activator, plate reader. AID 743398; in the data active = activation above about 30%, passing the limit was not always enough; inconclusive = no clear call, values can overlap the other calls;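 note: 0% = neutral control wells and 100% = positive control wells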
C2C12 statin: suppression of simvastatin myotoxicity; C2C12 myotubes + simvastatin, ATP luminescence, 48 h; scaled: DMSO 0, geranylgeraniol control 100; 0.78% of 330,000 active; rescue of ATP level, % at 7.49 µM;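 active = mean ATP rescue above about 67%, or every replicate alone reaching that limit, limit read from the data, passing the limit was not always enough; inconclusive = no clear call, values can overlap the other calls; inactive = mean under the limit and some replicate under it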;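 note: myotubes were challenged with 10 µM simvastatin during compound exposure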
MITF act: increases MITF-driven TRPM1 promoter luciferase signal | activation, % at 12.5 µM | SK-MEL-5 TRPM1-promoter luciferase, 24 h; % of positive control, neutral wells = 0 | 0.75% of 300,000 active | AID 588334;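 active = mean activation of at least 80% with every replicate also reaching 80%; inconclusive = mean reaches 80% but some replicate falls short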;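 note: 0% = neutral control wells and 100% = parthenolide positive control wells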
esBAF inh: blocks esBAF chromatin remodeling in mouse ES cells; Bmi1-luciferase knock-in reporter, 24 h; 100% = twice the neutral-well signal; reporter increase, % at 12.5 µM; 2% of 350,000 active; AID 602393; in the data active = activation above about 40%; inconclusive = no clear call, values can overlap the other calls;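 note: 0% = median of the plate's neutral control wells and 100% = double that signal; a rise in the Bmi1 reporter signal indicates esBAF inhibition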
* marks the source's active call; other numbers are inactive results; ? = inconclusive; nt = no result given. Sampled rows, rich in hits. Any-hit rate of the full collection: about 3%.

SMILES | Wnt act | C2C12 statin | MITF act | esBAF inh
N=c1n(N)c2ccccc2n1CC(=O)c1ccc(Br)cc1 | 1.9 | -17.5 | nt | 52.3*
Nc1ccc(-c2cnc3ccccc3n2)cc1 | ? | -2.2 | nt | -64.4
CC(=O)Nc1cccc(NC(=O)c2cc3ccccc3o2)c1 | 50.6* | nt | ? | nt
Cn1c(NC(=O)c2ccc(F)cc2)c(-c2cccs2)c(=O)c2ccccc21 | -4.9 | nt | 7.2 | nt
COc1cccc(-c2nc(-c3ccc(Br)o3)no2)c1 | 45.4* | nt | 51.0 | nt
COc1ccccc1C(=O)Nc1nnc(SCC(=O)Nc2ccc3c(c2)oc2ccccc23)s1 | 49.0* | nt | 54.1 | nt
COc1ccc(C(=O)/C(=C/c2cccs2)c2nc3ccccc3o2)cc1 | 11.8 | 94.4* | 7.0 | 21.1
CCOc1ccc2nc(NC(=O)C3CCN(C(=O)c4ccco4)CC3)sc2c1 | 20.7 | -0.7 | 76.9 | 65.3*
Cc1ccc(C)c(N2CCN(c3ncnc4c3cnn4-c3ccccc3)CC2)c1 | 3.4 | -5.7 | 7.1 | 5.0
O=C(CCCN1C(=O)S/C(=C\C=C\c2ccccc2)C1=O)Nc1ccc(C(=O)O)cc1 | 11.7 | 3.1 | 31.2 | -3.7
COC(=O)C1CCN(C(=O)c2oc3c(Cl)cc(C)cc3c2C)CC1 | 47.0* | 8.2 | 45.0 | 25.9
C=CCn1c(SCC(=O)NCC)nnc1-c1cc2c(s1)CCC(CC)C2 (centres undefined) | -2.9 | 3.0 | 38.3 | 45.9*
O=C(N[C@@H](Cc1ccccc1)C(=O)NC1CCCCCC1)c1ccco1 | nt | 1.1 | ? | 45.4*
CC(=O)N(C)C[C@@H]1Oc2cc(-c3ccc(C)cc3)ccc2S(=O)(=O)N([C@H](C)CO)C[C@@H]1C | nt | 19.9 | nt | -1.3
O=C(Nc1ccccc1)C1=C(N2CCOCC2)/C(=C/c2cccnc2)CC1 | 1.4 | 0.1 | 40.5 | 41.8*
COC(=O)c1sccc1NC(=O)Nc1cccc(C)c1 | 12.0 | -3.4 | 18.9 | 94.8*
Cc1cc(NC(=O)c2cc(C3CC3)on2)no1 | 0.9 | -5.6 | nt | 48.6*
COc1ccc(-c2nc(C#N)c(NCCN(C)C)o2)cc1 | 2.0 | -7.5 | 7.2 | -4.7
C[C@H]1CN([C@@H](C)CO)C(=O)c2cc(-c3cccnc3)cnc2O[C@H]1CN(C)Cc1ccccc1 | nt | -9.5 | nt | nt
COc1ccc(NC(=O)c2ccccc2SC)cc1 | 1.1 | nt | 13.0 | nt
Cc1cccc(-c2nnc3n2N=C(c2ccccc2Br)CS3)c1 | nt | 102.7* | 3.5 | -13.7
CC(C)CC#Cc1ccc2c(c1)O[C@@H](CN(C)C(=O)CC1CC1)[C@H](C)CN([C@H](C)CO)S2(=O)=O | nt | 19.3 | nt | 6.0
Cc1ccc(C(=O)N(CCN2CCCCC2)CC2CCCN(C3CCCC3)C2)s1 (centres undefined) | 15.4 | nt | 95.3* | nt
CCC(=O)N1C[C@@H](C)[C@@H](OC)CN(C)C(=O)c2cc(NS(C)(=O)=O)ccc2OC[C@H]1C | nt | -5.6 | nt | 3.6
COc1ccc(-c2csc(Nc3ncccc3C)n2)cc1 | nt | -19.0 | 48.8 | -8.5
SMILES | Wnt act | C2C12 statin | MITF act | esBAF inh
CCOC(=O)c1sc(Nc2nc3c(OC)cccc3s2)nc1C | nt | 106.2* | 0.6 | 67.4*
COc1ccc(-c2nc(CS(=O)CC(=O)NC3CCC(C)CC3)c(C)o2)cc1OC (centres undefined) | 12.2 | 6.5 | 44.6 | 77.3*
CCOc1ccc2nc(N3CCC(C(=O)N4CCN(C(=O)c5ccco5)CC4)CC3)sc2c1 | nt | 1.0 | 11.7 | 23.9
O=C1/C(=C\c2ccc([N+](=O)[O-])cc2)CCc2ccccc21 | 12.7 | nt | 22.4 | nt
CCOC(=O)Nc1ccc2c3c(cccc13)-c1ccccc1-2 | 10.1 | -9.3 | 11.0 | 45.8*
COc1ccc(-c2nc(-c3ccncc3)no2)cc1OC | nt | -7.7 | nt | 62.9*
C[C@H](CO)N1C[C@H](C)[C@@H](CN(C)C)Oc2ccc(NS(=O)(=O)c3ccc(Cl)cc3)cc2C1=O | nt | 11.8 | nt | -5.5
O=C(NCc1ccco1)c1cc(-c2cccc(Cl)c2)on1 | nt | nt | 36.7 | nt
COc1ccc(NC(=O)N(C)C[C@@H]2Oc3c(NS(C)(=O)=O)cccc3C(=O)N([C@@H](C)CO)C[C@H]2C)cc1 | nt | nt | nt | 4.8
C[C@H]1CN([C@@H](C)CO)C(=O)c2cccc(NC(=O)C3CCOCC3)c2O[C@H]1CN(C)Cc1ccncc1 | nt | -9.6 | nt | -0.8
CCc1ccc(-c2ccc(SCc3ccccn3)nn2)cc1 | 12.5 | -0.7 | 70.8 | 63.0*
CCOC(=O)C(Cc1ccccc1)C(=O)Nc1nccs1 (centres undefined) | nt | 99.1* | 4.9 | 4.0
C[C@H](CO)N1C[C@H](C)[C@@H](CN(C)Cc2ccc(C(=O)O)cc2)OCCCC[C@H](C)Oc2ccc(NC(=O)C3CCCCC3)cc2C1=O | nt | nt | nt | -3.2
COc1cc2ccccc2cc1C(=O)NC1CCCC1 | 4.8 | 1.0 | 12.5 | 96.4*
N#C/C(=N\Nc1ccc(Br)cc1)C(=N)N1CCOCC1 | 11.7 | -4.4 | 91.9* | 56.1*
COc1cccc(NC(=O)CN(C)C(=O)c2ccc3c(c2)CC(c2ccccc2)OC3=O)c1 (centres undefined) | 48.3* | 8.7 | -7.7 | 12.8
O=C1OC(c2ccccc2)=C/C1=C/N1CCCCC1 | 2.4 | -17.7 | 104.6* | 83.9*
CC1(C)Cc2nc3sc(C(N)=O)c(N)c3cc2CO1 | 3.8 | 8.6 | 37.5 | 28.9
CCc1nc(OCc2ccccc2)c2sc3nc4c(cc3c2n1)COC(C)(C)C4 | nt | 7.7 | -10.3 | 21.1
COc1ccc2oc(-c3ccco3)cc(=O)c2c1 | 38.2* | nt | 77.8 | 19.7
O=c1cc(/C=C/c2ccccc2)oc2ccccc12 | nt | 137.6* | 32.1 | 59.0*
c1ccc(Cc2nnc(-c3ccccc3)o2)cc1 | 56.2* | nt | nt | 49.4*
CCCNC(=O)[C@H]1[C@H](CO)[C@H]2Cn3c(cccc3=O)[C@H]2N1CC1CC1 | nt | 3.0 | nt | 0.5
Cc1noc(C)c1S(=O)(=O)Nc1ccc2c(c1)C(=O)N([C@H](C)CO)C[C@@H](C)[C@H](CN(C)C(=O)Nc1ccccc1)O2 | nt | nt | nt | -2.9
COc1ccc(CCNC(=O)c2cc(-c3ccccc3OC)on2)cc1OC | nt | 39.1 | 15.8 | 1.8
CSc1ccccc1NC(=O)c1ccc(Br)o1 | 6.5 | 6.8 | 47.7 | 51.7*
COc1ccc(CNS(=O)(=O)c2ccc3c(c2)CCN3C(=O)C2CCC2)cc1 | -0.5 | 112.8* | -4.3 | 1.3
